test: EMT-state selective cytotoxicity in co-culture – imaging, PC-3E GFP, TEM4-18 mCherry, primary screen (AID 1345086); conditions: PC-3E GFP / TEM4-18 mCherry co-culture, imaging cell counts; measured here: mesenchymal TEM4-18 mCherry cell survival; at 1 µM;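 further: cells exposed to compound for 72 h before imaging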

Question: With `CC1=C(C(=O)O)N2C(=O)[C@@H](NC(=O)C(N)c3ccc(O)cc3)[C@H]2SC1` (some centres not stated) as the molecule, how does the normalised cell number read?
Answer: The normalised cell number was 1.4.

Question: With `C=C1CC[C@H](O)C/C1=C/C=C1\CCCC2(C)C1CCC2C(C)CCCC(C)C` (some centres not stated) as the molecule, how does the normalised cell number read?
Answer: Its normalised cell number is 1.14.

Question: For `CC(=O)c1cc2ccccc2oc1=O`, which normalised cell number is on record?
Answer: The normalised cell number was 0.98.

Question: With `CCc1cc(Cl)c(OC)c(C(=O)NCC2CCCN2CC)c1O` (configuration not stated) as the molecule, how does the normalised cell number read?
Answer: The normalised cell number was 0.86.

Question: For `OC[C@H]1OC([S-])[C@H](O)[C@@H](O)[C@@H]1O.[Au+]` (some centres not stated), which normalised cell number is on record?
Answer: Its normalised cell number is 0.95.

Question: For `CC(C)(O/N=C(\C(=O)N[C@@H]1C(=O)N2C(C(=O)[O-])=C(C[n+]3ccccc3)CSC12)c1csc(N)n1)C(=O)O` (some centres not stated), which normalised cell number is on record?
Answer: The normalised cell number was 0.94.

Question: Which normalised cell number does the source give for `C[C@H]1O[C@@H](O[C@H]2[C@@H](O)C[C@H](O[C@H]3[C@@H](O)C[C@H](O[C@H]4CC[C@]5(C)C6CC[C@]7(C)[C@@H](C8=CC(=O)OC8)CC[C@]7(O)C6CC[C@@H]5C4)O[C@@H]3C)O[C@@H]2C)C[C@H](O)[C@@H]1O` (some centres not stated) here?
Answer: Its normalised cell number is 0.07.
